Measurements: PubChem BioAssay (Tox21)
Records with an inconclusive call do not appear. Calls of active or inactive are those of the source. Unless noted, calls follow the shape of the full dose curve.

Key:
[1] = Nuclear factor erythroid 2-related factor 2/antioxidant responsive element (Nrf2/ARE) small molecule agonists: qHTS cell viability counter screen in human keratinocytes (AID 1919968; active = well fitted curve in the direction sought with a large enough effect in the repeat runs; an effect the other way counts as inactive or inconclusive; also: nearly all actives have a fitted effect of over 55% in size)
Procedure, shortened: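 Cells of the KeratinoSens line were plated at 1,500 per well and left for 5 h before compound transfer from DMSO stocks. After a 23 h incubation (37 C, 5% CO2), CellTiter-Fluor was added. Signal was taken as fluorescence intensity 1 h later.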

[2] = target: Gonadotropin-releasing hormone receptor (Homo sapiens) (UniProt P30968); assay: Human gonadotropin-releasing hormone receptor (GnRHR) small molecule agonists, calcium flux assay in GnRHR-HEK293 cells (AID 1920063); also: nearly all actives have a fitted effect of over 35% in size
Procedure, shortened: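 Compounds dissolved in DMSO are pin-transferred onto dye-loaded GnRHR-HEK293 cells, which were seeded 18 h before at 37 C/5% CO2. Calcium signal is read as fluorescence intensity at 1 s intervals for 3 min.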

[3] = target: KiSS-1 receptor (Homo sapiens) (UniProt Q969F8); assay: Human kisspeptin (KISS1R) small molecule agonists, calcium flux assay in KISS1R-HEK293 cells (AID 1920064; active = well fitted curve in the direction sought with a large enough effect in the repeat runs; an effect the other way counts as inactive or inconclusive)
Procedure, shortened: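 Cell line: HEK293, stable human KISS1R. Dye loading 1 h at 37 C after 18 h culture. Read: kinetic fluorescence, 480/540 nm, 3 min at 1 s intervals.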

[4] = G protein-coupled receptor (GPCR) small molecule agonists, calcium flux assay: HEK293 wild type cell line counter screen (AID 1920065)
Procedure, shortened: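 Tox21 10K compounds, 15 concentrations each in triplicate, pin-transferred in DMSO onto dye-loaded cells; kinetic read at 480/540 nm for 3 min, 1 s intervals.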

[5] = p53 small molecule agonists, cell-based qHTS assay with human liver microsomes (AID 1963577);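 also: p53 response element beta-lactamase reporter cells with liver microsomes plus NADPH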
Procedure, shortened: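 Steps: plate p53RE-bla cells, incubate 5 h at 37 C; add compound in DMSO; add microsomes (0.5 mg/mL final) and NADPH (0.5 mg/mL final); incubate 16 h at 37 C; add LiveBLAzer, 2 h RT; read fluorescence.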

[6] = p53 small molecule agonists, cell-based qHTS assay with rat liver microsomes (AID 1963578)
Procedure, shortened: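 Metabolic activation is supplied by rat liver microsomes with NADPH (each 0.5 mg/mL final). p53RE-bla cells incubate with compound 16 h at 37 C; reporter activity is measured by LiveBLAzer fluorescence.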

[7] = p53 small molecule agonists, cell-based qHTS assay with human liver microsomes: qHTS cell viability counter screen (AID 1963579); also: nearly all actives have a fitted effect of over 45% in size
Procedure, shortened: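 After the 460/530 nm beta-lactamase read, CellTiter-Glo was added to the same wells and luminescence measured after 30 min at room temperature, giving viability of p53RE-bla cells treated 16 h with compounds plus microsomes and NADPH.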

[8] = p53 small molecule agonists, cell-based qHTS assay with rat liver microsomes: qHTS cell viability counter screen (AID 1963580); also: nearly all actives have a fitted effect of over 45% in size
Procedure, shortened: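 After the beta-lactamase ratio was read, CellTiter-Glo was added to the same wells and luminescence measured at 30 min; cells had been treated 16 h at 37 C with compounds, rat liver microsomes and NADPH (0.5 mg/mL final each).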

[9] = p53 small molecule agonists, cell-based qHTS assay: qHTS cell viability counter screen (AID 1963581); also: nearly all actives have a fitted effect of over 45% in size
Procedure, shortened: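 ATP content measured by luminescence in HCT-116 p53RE-bla cells treated 16 h at 37 C, same wells as the reporter screen.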

[10] = p53 small molecule agonists, cell-based qHTS assay (AID 1963582; active = well fitted activation curve with a large enough effect in the signal ratio in the repeat runs, not every such curve was filed as active; the % refers to the signal ratio)
Procedure, shortened: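 16 h compound exposure (37 C) of p53 response element–bla cells, preceded by 5 h recovery at 37 C/5% CO2; read-out via LiveBLAzer B/G FRET substrate, 2 h RT, fluorescence intensity.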

[11] = target: 5-hydroxytryptamine receptor 2A (Homo sapiens) (UniProt P28223); assay: 5-hydroxytryptamine receptor 2A (HTR2A) small molecule antagonists, cell-based qHTS assay (AID 1963586); also: nearly all actives have a fitted effect of over 45% in size
Procedure, shortened: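 CHO cells stably expressing human HTR2A were plated for 18 h at 37 C, then loaded with calcium dye for 1 h. Compounds were preincubated 5 min at room temperature before DOI (4 nM solution) was added. Kinetic fluorescence was read for 3 min.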

[12] = target: 5-hydroxytryptamine receptor 2A (Homo sapiens) (UniProt P28223); assay: 5-hydroxytryptamine receptor 2A (HTR2A) small molecule agonists, cell-based qHTS assay (AID 1963587); also: nearly all actives have a fitted effect of over 30% in size
Procedure, shortened: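 CHO cells stably expressing human HTR2A, plated 18 h, loaded with calcium dye 1 h at 37 C. Agonist mode: compounds added and intracellular calcium fluorescence recorded kinetically for 2 min at 1 sec intervals.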

[13] = target: Muscarinic acetylcholine receptor M1 (Homo sapiens) (UniProt P11229); assay: Cholinergic receptor muscarinic 1 (CHRM1) small molecule antagonists, cell-based qHTS assay (AID 1963588); also: nearly all actives have a fitted effect of over 40% in size
Procedure, shortened: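 Compounds were tested at 15 concentrations in three independent runs. Dye-loaded CHRM1-CHO cells were exposed 5 min at room temperature before stimulation by acetylcholine added at 50nM. Intracellular calcium was read kinetically on FDSS for 3 min.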

[14] = target: Muscarinic acetylcholine receptor M1 (Homo sapiens) (UniProt P11229); assay: Cholinergic receptor muscarinic 1 (CHRM1) small molecule agonists, cell-based qHTS assay (AID 1963589); also: nearly all actives have a fitted effect of over 35% in size
Procedure, shortened: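 Homogeneous fluorescence calcium flux, agonist mode. Human M1-expressing CHO cells; compound dosed at 15 concentrations, three independent runs; signal sampled every 1 sec.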

[15] = target: Beta-2 adrenergic receptor (Homo sapiens) (UniProt P07550); assay: Adrenergic beta2 receptor (ADRB2) small molecule antagonists, cell-based qHTS assay (AID 1963592); also: series mostly up to about 92 µM; nearly all actives have a fitted effect of over 50% in size
Procedure, shortened: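 Assay format: CHO-ADRB2 cells, 18-20hr seeding at 37C/5% CO2, then compound plus 1nM isoproterenol agonist mix for 0.5hr RT. Homogeneous time-resolved fluorescence cAMP detection after 1hr, expressed as 665/615 nm ratio.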

[16] = target: Beta-2 adrenergic receptor (Homo sapiens) (UniProt P07550); assay: Adrenergic beta2 receptor (ADRB2) small molecule agonists, cell-based qHTS assay (AID 1963593);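 also: CHO cells stably overexpressing human ADRB2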
Procedure, shortened: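 CHO cells stably over-expressing ADRB2 were plated overnight at 37C, then dosed with compounds plus a stimulation mix containing 100uM IBMX and 25uM Ro-20-1724 for 0.5hr at room temperature. cAMP was measured by HTRF competition, 1hr.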

[17] = target: D(2) dopamine receptor (Homo sapiens) (UniProt P14416); assay: Dopamine D2 receptor (DRD2) small molecule agonists, cell-based qHTS assay (AID 1963594); also: nearly all actives have a fitted effect of over 35% in size
Procedure, shortened: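 HEK293 cells stably expressing human DRD2, pre-treated with PDE inhibitor Ro20-1724 (0.1 mM final) and compound 10 min at room temperature, then stimulated with NKH477 (200nM […]) for 30 min. cAMP read by HTRF (665/620 nm).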

[18] = target: D(2) dopamine receptor (Homo sapiens) (UniProt P14416); assay: Dopamine D2 receptor (DRD2) small molecule antagonists, cell-based qHTS assay (AID 1963595; active = well fitted inhibition curve with a large enough effect in the signal ratio in the repeat runs, with a control signal flat; the % refers to the signal ratio)
Procedure, shortened: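 DRD2-HEK293; 0.1 mM Ro20-1724; cpd 10 min RT; NKH477 200 nM + quinpirole 12 nM, 30 min RT; HTRF cAMP (cAMP-d2/anti-cAMP cryptate), 665/620 nm ratio after 1 h.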

[19] = cAMP Responsive Elements (CRE) small molecule agonists, cell-based qHTS assay (AID 1963590)
Procedure, shortened: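 HEK 293T cells stably bearing CRE-bla were plated at 2,000 cells per well and rested 18 h. Compounds, positive controls or DMSO were added for 3 h at 37 C. LiveBLAzer B/G substrate was then loaded for 2 h at room temperature.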

[20] = cAMP Responsive Elements (CRE) small molecule antagonists, cell-based qHTS assay (AID 1963591; active = well fitted inhibition curve with a large enough effect in the signal ratio in the repeat runs, not every such curve was filed as active; the % refers to the signal ratio)
Procedure, shortened: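 First, CRE-bla HEK293T cells settled 18 h at 37 C. Next, compound and 0.25 uM final NKH477 were applied for 3 h. Last, LiveBLAzer B/G substrate was loaded for 2 h at room temperature.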
% is scaled to controls: 0 for no effect and ±100 for the full control effect.

Beta-2 adrenergic receptor (Homo sapiens), sequence (P07550 whole entry, looked up): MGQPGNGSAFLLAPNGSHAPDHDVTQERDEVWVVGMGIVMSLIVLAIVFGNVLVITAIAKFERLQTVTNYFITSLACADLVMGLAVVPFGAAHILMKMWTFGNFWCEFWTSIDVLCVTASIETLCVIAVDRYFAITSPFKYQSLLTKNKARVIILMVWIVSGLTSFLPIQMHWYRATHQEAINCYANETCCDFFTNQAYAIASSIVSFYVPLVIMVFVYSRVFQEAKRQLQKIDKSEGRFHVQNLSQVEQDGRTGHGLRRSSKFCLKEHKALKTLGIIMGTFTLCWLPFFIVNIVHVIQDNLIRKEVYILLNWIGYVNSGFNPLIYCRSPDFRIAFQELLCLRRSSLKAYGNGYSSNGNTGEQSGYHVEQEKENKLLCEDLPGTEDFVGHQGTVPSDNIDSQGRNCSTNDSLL
Gonadotropin-releasing hormone receptor (Homo sapiens), sequence (P30968 whole entry, looked up): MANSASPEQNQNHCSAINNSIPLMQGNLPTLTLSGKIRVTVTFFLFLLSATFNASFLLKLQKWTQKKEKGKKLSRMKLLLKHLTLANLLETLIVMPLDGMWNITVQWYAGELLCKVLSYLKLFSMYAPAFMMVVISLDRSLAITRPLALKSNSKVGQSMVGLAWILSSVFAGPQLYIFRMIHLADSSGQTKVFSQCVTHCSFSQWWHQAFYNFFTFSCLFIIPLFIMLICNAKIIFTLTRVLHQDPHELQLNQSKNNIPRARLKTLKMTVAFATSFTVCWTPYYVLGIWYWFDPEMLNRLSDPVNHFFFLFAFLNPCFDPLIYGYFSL
D(2) dopamine receptor (Homo sapiens), sequence (P14416 whole entry, looked up): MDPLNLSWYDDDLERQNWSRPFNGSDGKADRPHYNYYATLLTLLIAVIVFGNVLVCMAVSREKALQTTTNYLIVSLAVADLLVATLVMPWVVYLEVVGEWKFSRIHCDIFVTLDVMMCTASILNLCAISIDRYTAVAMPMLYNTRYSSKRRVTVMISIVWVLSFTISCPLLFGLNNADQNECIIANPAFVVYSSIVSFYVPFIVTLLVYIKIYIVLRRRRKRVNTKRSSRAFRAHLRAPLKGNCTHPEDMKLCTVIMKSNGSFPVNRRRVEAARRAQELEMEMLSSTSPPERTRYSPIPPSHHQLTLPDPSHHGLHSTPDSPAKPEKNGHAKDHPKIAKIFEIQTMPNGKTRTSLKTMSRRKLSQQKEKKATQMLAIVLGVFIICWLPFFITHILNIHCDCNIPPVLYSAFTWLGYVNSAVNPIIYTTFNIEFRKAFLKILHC
5-hydroxytryptamine receptor 2A (Homo sapiens), sequence (P28223 whole entry, looked up): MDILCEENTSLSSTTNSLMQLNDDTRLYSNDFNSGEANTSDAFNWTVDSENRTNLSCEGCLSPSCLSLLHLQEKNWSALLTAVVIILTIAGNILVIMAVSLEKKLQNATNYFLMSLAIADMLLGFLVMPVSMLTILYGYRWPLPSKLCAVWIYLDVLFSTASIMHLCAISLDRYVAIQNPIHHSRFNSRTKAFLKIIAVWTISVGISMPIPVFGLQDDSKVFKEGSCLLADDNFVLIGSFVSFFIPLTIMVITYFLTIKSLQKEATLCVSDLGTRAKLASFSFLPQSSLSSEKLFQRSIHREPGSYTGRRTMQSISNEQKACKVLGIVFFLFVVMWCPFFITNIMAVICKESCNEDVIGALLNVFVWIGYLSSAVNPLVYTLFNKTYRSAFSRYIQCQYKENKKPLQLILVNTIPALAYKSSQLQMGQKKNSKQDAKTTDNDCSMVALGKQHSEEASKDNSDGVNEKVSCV
KiSS-1 receptor (Homo sapiens), sequence (Q969F8 whole entry, looked up): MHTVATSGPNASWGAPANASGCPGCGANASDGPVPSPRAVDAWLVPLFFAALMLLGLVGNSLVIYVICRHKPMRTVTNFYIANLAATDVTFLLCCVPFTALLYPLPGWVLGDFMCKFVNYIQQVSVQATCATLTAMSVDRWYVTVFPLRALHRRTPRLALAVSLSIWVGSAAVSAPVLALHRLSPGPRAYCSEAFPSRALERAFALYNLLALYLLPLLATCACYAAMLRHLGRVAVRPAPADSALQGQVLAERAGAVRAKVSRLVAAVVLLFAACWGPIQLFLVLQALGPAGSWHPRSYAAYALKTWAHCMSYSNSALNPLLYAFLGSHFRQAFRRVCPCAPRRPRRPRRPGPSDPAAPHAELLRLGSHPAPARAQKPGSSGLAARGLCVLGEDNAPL
Muscarinic acetylcholine receptor M1 (Homo sapiens), sequence (P11229 whole entry, looked up): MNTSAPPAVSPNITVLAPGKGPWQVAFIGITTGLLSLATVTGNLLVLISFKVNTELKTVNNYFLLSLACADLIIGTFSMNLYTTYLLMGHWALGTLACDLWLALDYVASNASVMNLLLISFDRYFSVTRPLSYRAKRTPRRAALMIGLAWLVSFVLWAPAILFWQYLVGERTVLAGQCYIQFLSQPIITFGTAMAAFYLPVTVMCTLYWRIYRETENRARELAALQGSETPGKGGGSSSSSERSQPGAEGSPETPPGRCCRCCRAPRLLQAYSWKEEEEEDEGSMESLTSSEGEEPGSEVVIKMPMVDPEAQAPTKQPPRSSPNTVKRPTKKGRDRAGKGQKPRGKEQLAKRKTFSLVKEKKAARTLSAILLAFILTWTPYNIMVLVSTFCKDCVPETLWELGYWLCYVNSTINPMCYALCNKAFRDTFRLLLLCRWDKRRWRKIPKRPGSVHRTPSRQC

Cc1cc(Cl)c(C)cc1Cl
inactive: Potency [1] | Potency [2] | Potency [3] | Potency [4] | Potency [5] | Potency [6] | Potency [7] | Potency [8] | Potency [9] | Potency [10] | Potency [11] | Potency [12] | Potency [13] | Potency [14] | Potency [15] | Potency [16] | Potency [17] | Potency [18]

CC(C)=CC(C)(C)C
inactive: Potency [1] | Potency [2] | Potency [3] | Potency [4] | Potency [5] | Potency [6] | Potency [7] | Potency [8] | Potency [9] | Potency [10] | Potency [11] | Potency [12] | Potency [13] | Potency [19] | Potency [15] | Potency [17]

C=C/C=C/C=C/CCCCC
inactive: activity change, negative = cytotoxicity [1] 4.28% [at 19 µM] | activity change [2] 0.656% [at 11.8 µM, hits give high values] | activation [3] 1.28% [at 15.8 µM] | activation [4] 0.367% [at 11.8 µM] | activation [5] -4.49% [at 13.5 µM] | activation [6] 0.431% [at 13.6 µM] | activity change, negative = cytotoxicity [7] 1.88% [at 13.5 µM] | activity change, negative = cytotoxicity [8] -6.94% [at 13.5 µM] | activity change, negative = cytotoxicity [9] -4.28% [at 13.5 µM] | activation [10] -3.72% [at 13.5 µM] | activity, negative = inhibition [11] -10.4% [at 12.7 µM] | activation [12] -2.6% [at 15.9 µM] | activity, negative = inhibition [13] 25.8% [at 12.6 µM] | activation [14] 0.27% [at 15.8 µM] | activation [19] 0.016% [at 19 µM] | activity change, negative = inhibition [20] 0.0574% [at 18.9 µM] | activity change, negative = inhibition [15] 4.38% [at 19 µM] | activity change, negative = inhibition [18] -7.54% [at 18.9 µM]

CCCCCCCCCCCCCCCC(=O)OC/C=C(C)/C=C/C=C(C)/C=C/C1=C(C)CCCC1(C)C
inactive: Potency [1] | Potency [2] | Potency [3] | Potency [4] | Potency [5] | Potency [6] | Potency [7] | Potency [8] | Potency [9] | Potency [10] | Potency [11] | Potency [12] | Potency [13] | Potency [14] | Potency [19] | Potency [20] | Potency [15] | Potency [17] | Potency [18]

CCN(Cc1cccc(S(=O)(=O)O)c1)c1ccc(C(=C2C=CC(=[N+](CC)Cc3cccc(S(=O)(=O)[O-])c3)C=C2)c2ccccc2)cc1
inactive: Potency [1] | Potency [2] | Potency [3] | Potency [4] | Potency [5] | Potency [6] | Potency [7] | Potency [8] | Potency [9] | Potency [10] | Potency [11] | Potency [12] | Potency [13] | Potency [19] | Potency [15] | Potency [17]

CC(=O)Nc1ccccc1O
inactive: Potency [1] | Potency [2] | Potency [3] | Potency [4] | Potency [5] | Potency [6] | Potency [7] | Potency [8] | Potency [9] | Potency [10] | Potency [11] | Potency [12] | Potency [13] | Potency [14] | Potency [19] | Potency [15] | Potency [16] | Potency [17] | Potency [18]

O=P(c1ccccc1)(c1ccccc1)c1ccccc1
inactive: Potency [1] | Potency [2] | Potency [3] | Potency [4] | Potency [5] | Potency [6] | Potency [7] | Potency [8] | Potency [9] | Potency [10] | Potency [11] | Potency [12] | Potency [13] | Potency [19] | Potency [20] | Potency [18]
